Only some compounds are listed: those with a hit (about 12% of all), similar ones and a draw of the others.
HP1b chromo inh: HP1-beta chromodomain-methylated histone interaction inhibition | P83916 | AlphaScreen HP1-beta / biotin-H3K9me3 peptide binding | Potency, µM (series often up to 114 µM), most hits filed as inhibitors | hit rate 0.56% among 390,000; also: nearly all actives have a fitted effect of over 70% in size
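Compound inhibition of the preformed complex between 50 nM HP1-beta and 50 nM biotinylated H3K9me3 peptide was read by AlphaScreen. Buffer was PBS pH 7.4 with 0.01% Tween-20. Incubations ran 30 min at room temperature, with 10 ug/mL donor/acceptor beads.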
JMJD2A Tudor: blocks the human JMJD2A Tudor domain; O75164; AlphaScreen JMJD2A-Tudor / H3K4me3 peptide binding; Potency, µM (highest dose often 114 µM), most hits filed as inhibitors; hit rate 4.4% among 390,000; AID 504339; also: nearly all actives have a fitted effect of over 50% in size
G9a inh: blocks human histone lysine methyltransferase G9a | hit rate 8.8% among 350,000 | AID 504332 | G9a H3K9 monomethylation, AlphaScreen, 2 h | Q96KQ7 | Potency, µM (series often up to 102 µM), hits mostly inhibitors; also: nearly all actives have a fitted effect of over 75% in size
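Using a bead-based AlphaScreen, monomethylated H3K9 product from 2 h room-temperature reactions (G9a 20 nM, peptide 500 nM, SAM 20 uM) was detected with 0.5 ug/mL rabbit anti-H3K9me1 antibody.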
PLK1 PBD inh: blocks phosphopeptide binding to human PLK1 polo-box domain | Plk1 PBD binding of FITC phosphopeptide, fluorescence polarization | Potency, µM, hits mostly inhibitors | hit rate 2.8% among 360,000 | P53350; also: series mostly up to about 57 µM; nearly all actives have a fitted effect of over 65% in size
Target sequence (P53350 whole entry, looked up, the tested form may be a part): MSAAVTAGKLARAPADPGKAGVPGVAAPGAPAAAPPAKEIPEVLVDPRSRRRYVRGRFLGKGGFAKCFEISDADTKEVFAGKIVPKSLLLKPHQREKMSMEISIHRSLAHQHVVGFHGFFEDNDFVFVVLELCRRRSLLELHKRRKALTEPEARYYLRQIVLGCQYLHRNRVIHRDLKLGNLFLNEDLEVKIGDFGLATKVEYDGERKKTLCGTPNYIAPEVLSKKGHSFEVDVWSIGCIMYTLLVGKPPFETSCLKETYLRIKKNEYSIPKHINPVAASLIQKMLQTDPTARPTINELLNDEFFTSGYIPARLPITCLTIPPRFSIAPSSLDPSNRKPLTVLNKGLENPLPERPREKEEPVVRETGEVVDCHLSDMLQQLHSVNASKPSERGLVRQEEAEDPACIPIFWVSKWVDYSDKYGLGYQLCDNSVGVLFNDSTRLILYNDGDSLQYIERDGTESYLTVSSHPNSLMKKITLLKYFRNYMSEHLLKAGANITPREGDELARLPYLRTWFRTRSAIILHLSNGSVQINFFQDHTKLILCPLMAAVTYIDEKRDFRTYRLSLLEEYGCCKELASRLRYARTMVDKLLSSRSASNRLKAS
Sfp PPTase inh: inhibitors of Bacillus subtilis Sfp phosphopantetheinyl transferase. Biochemical Sfp PPTase activity, qHTS. Potency, µM, hits mostly inhibitors. hit rate 3.5% among 310,000;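 also: the enzyme is Sfp with the accession as filed and its product quenches rhodamine fluorescence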
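Fluorescence-quenching assay with 15 nM Sfp, 5 uM rhodamine-CoA and 12.5 uM BHQ-2-labelled ybbR peptide in pH 7.6 Hepes/MgCl2 buffer. Enzyme was pre-incubated with compound for 15 min at room temperature. Rate was taken from the 30-min fluorescence change (525/598 nm).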
BAZ2B inh: blocks human BAZ2B; AlphaScreen BAZ2B-H3K14Ac peptide displacement; AID 504333; Potency, µM (highest dose often 114 µM), hits mostly inhibitors; Q9UIF8; hit rate 4.4% among 360,000; also: nearly all actives have a fitted effect of over 60% in size
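Multi-concentration screen (max 110 uM) measuring displacement of acetylated histone H3 peptide from BAZ2B by AlphaScreen, using 50 nM protein, 50 nM peptide and 10 ug/mL streptavidin donor plus Ni-chelate acceptor beads.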
Hits are given with their value; i = inactive; ? = inconclusive; nt = not tested or not shown; [ ] = remark or other dose. Calls follow the shape of the dose curve; as a rule, active = well fitted curve in the direction sought with a large enough effect; inconclusive = small, poorly fitted or top-dose-only effect, or another doubt; inactive = no such curve, though single readings can be large; an effect the other way counts as inactive or inconclusive.

SMILES	HP1b chromo inh	JMJD2A Tudor	G9a inh	PLK1 PBD inh	Sfp PPTase inh	BAZ2B inh
CN(C)[C@H]1C(=O)C(C(N)=O)=C(O)[C@]2(O)C(=O)C3=C(O)c4c(O)cccc4[C@@](C)(O)[C@H]3C[C@@H]12	nt	nt	i[21.5 µM]	nt	i	nt
CSc1ccc(CN2CCN(c3ccccc3C)CC2)cc1	i	4.5µM	13µM	i	i	?
COc1ccc2c(c1)c(CCN)c(C)n2Cc1ccccc1	?	?	40µM	i	i	?
Cc1ccc(CN2CCN(Cc3ccccc3F)CC2)cc1	?	20µM	13µM	i	i	22µM
CCN1C(=O)NC(=O)/C(=C\c2ccc(N3CCOCC3)cc2OC)C1=O	nt	nt	i	nt	i	i
CCOc1ccccc1N1CCN(Cc2cccc(OC)c2OC)CC1	?	1.8µM	?	i	i	?
O=c1[nH]c(=O)n(-c2ccccc2F)c(O)c1/C=C1\C=Nc2ccccc21	i	i	?	4.2µM	35µM	?
COc1cccc(-n2c(/C=C/c3cccc(C)c3)nc3ccccc3c2=O)c1	i	i	i	nt	nt	i
FC(F)(F)c1ccccc1CN1CCN(Cc2ccccc2)CC1	?	4µM	3.2µM	i	?	50µM
COc1ccc2c(c1)/C(=C/c1cnc[nH]1)C(=O)N2	i	i	i	i	i	50µM
c1cc2c(cc1CCNC1C3CC4CC(C3)CC1C4)OCO2 (configuration not stated)	i	4µM	25µM	i	i	?
NCC[C@H](O)C(=O)N[C@H]1C[C@@H](N)[C@@H](O[C@H]2O[C@@H](CN)[C@@H](O)[C@@H](O)[C@@H]2N)[C@@H](O[C@H]2O[C@@H](CO)[C@@H](O)[C@@H]2O)[C@@H]1O	nt	nt	i[5.15 µM]	nt	i	nt
O=c1[nH]c(=S)[nH]c(O)c1N=Nc1ccc2c(c1)OCO2	i	i	?	i	i	i
CCC(/C=C/C(C)C1CCC2C3CC=C4CC(O)CC[C@@]4(C)C3CC[C@@]12C)C(C)C (some centres not stated)	nt	nt	nt	nt	i	nt
O=C1NCCOC(=O)[C@@H](Cc2ccc(F)cc2)CC/C=C/C[C@@H]1CC(=O)N(CCO)Cc1ccccc1	i	i	nt	i	nt	nt
N#Cc1c(/N=C/C2C(=O)NC(=S)NC2=O)sc2c1CCCC2	i	i	28µM	?	22µM	?
COc1ccc(CN2CCN(c3ccccc3)CC2)c(C)c1C	?	4µM	11µM	i	?	50µM
N#C/C(=C(/O)c1ccc(S(=O)(=O)N(CCCl)CCCl)cc1)c1nc2ccccc2[nH]1	i	i	i[12.7 µM]	i	i	i
Cc1ccc2c(c1)C1CN(C)CCC1N2C(=O)c1cccs1 (configuration not stated)	i	i	i	i	i	i
N[C@H]1C[C@H]1c1ccccc1	nt	nt	i[12.7 µM]	nt	i	nt
NC(N)=N/N=C\c1c(Cl)cccc1Cl	nt	nt	i[2.33 µM]	nt	i	nt
COc1cccc(CCNCc2cccc(C(F)(F)F)c2)c1	?	2.5µM	10µM	i	i	56µM
O=C(O)c1c[nH]c2ccc(S(=O)(=O)N(CCCl)CCCl)cc12	i	i	18µM	i	i	i
CN(C)[C@@H]1C(=O)C(C(N)=O)=C(O)[C@@]2(O)C(=O)C3=C(O)c4c(O)ccc(Cl)c4[C@@](C)(O)C3C[C@@H]12 (some centres not stated)	i	11µM	50µM	i	i	45µM
CN1CCN(c2cc(N3CCCC3)c([N+](=O)[O-])cc2F)CC1	?	?	?	?	i	i
SMILES	HP1b chromo inh	JMJD2A Tudor	G9a inh	PLK1 PBD inh	Sfp PPTase inh	BAZ2B inh
C[C@]12CCC3C(C=CC4=CC(=O)CC[C@]43C)C1CC[C@]2(O)CCC(=O)O (some centres not stated)	nt	nt	i[2.33 µM]	nt	i	nt
COc1ccc(C(c2nnnn2C2CCCCC2)N2CCC3(CC2)C(=O)NCN3c2ccccc2)cc1 (configuration not stated)	nt	nt	nt	i	nt	nt
CN1C(C(=O)N2CCC3(CC2)OCCO3)=CC(c2ccc(F)cc2)=NS1(=O)=O	i	i	i	i	i	i
CC1=C(O)C(=O)[C@H]2O[C@@H]2C1=O	nt	nt	nt	nt	4µM	nt
O=c1[nH]c(=S)[nH]c(O)c1N=Nc1cc2c(cc1[N+](=O)[O-])OCO2	i	i	50µM	i	i	i
COc1ccc(C(c2nnnn2CC2CCCO2)N2CCN(c3ccccc3)CC2)cc1 (configuration not stated)	i	?	i	i	?	50µM
COc1ccc(/C=C2/C(=O)N(c3ccccc3)N=C2C)cc1	50µM	20µM	nt	3.8µM	nt	nt
CCN(CC)c1ccc(/C=C2/C(=O)NC(=O)N(CC3CCCO3)C2=O)cc1 (configuration not stated)	i	i	nt	?	i	?
CSc1nn(-c2ccc(C(=O)OCC(=O)NC(=O)NC(C)C)cc2)c(=S)s1	i	?	i	i	i	?
Cc1cc(C)c(N=Cc2c(O)[nH]c(=O)[nH]c2=O)c(C)c1	i	i	i	i	i	i
Cc1c(O)c(O)cc2c1CC=C1[C@]3(C)CC[C@]4(C)CC[C@@](C)(C(=O)O)CC4[C@]3(C)CC[C@]12C (some centres not stated)	nt	nt	nt	nt	i	nt
O=c1c2ccc(Cl)cc2[nH]c(=S)n1-c1cccnc1	i	18µM	20µM	i	i	i
COc1cccc(C2=CC(c3cc(Br)ccc3F)n3nnnc3N2)c1 (configuration not stated)	i	i	11µM	nt	nt	i
COC1=C[C@H]2C3=C([C@H]2C1=O)[C@H](NC(C)=O)CCc1cc(OC)c(OC)c(OC)c13	nt	nt	i[21.5 µM]	nt	i	nt
COc1ccccc1C(=O)Nc1ccc2c(c1)CC1(C(=O)N(C)C(=O)N(C)C1=O)C1CCCN21 (configuration not stated)	i	i	32µM	i	i	i
CN(C)c1ccc(C=C(C#N)C#N)cc1	i	i	i	i	i	i
O=c1[nH]c(=O)n(CC2CCCO2)c(O)c1/C=C1\C=Nc2ccccc21 (configuration not stated)	i	i	1.3µM	27µM	i	i
O=c1[nH]c(=S)[nH]c(O)c1N=Nc1ccc(-c2ccccc2)cc1[N+](=O)[O-]	nt	nt	11µM	nt	79µM	7.9µM
CN(C)C1C(=O)C(C(N)=O)=C(O)C2(O)C(=O)C3=C(O)c4c(O)cccc4C(C)(O)C3CC12 (configuration not stated)	i	40µM	?	i	i	13µM
CC1=C(O)C(=O)C=C2C1=CC=C1C2(C)CCC2(C)C3CC(C)(C(=O)O)CCC3(C)CCC12C (configuration not stated)	?	20µM	nt	2.1µM	nt	nt

Screening data (PubChem)
